Potency data for 40 compounds are collected here from PubChem BioAssay (NCATS).

Results filed as inconclusive are left out. Activity calls are given as the source filed them. Calls follow the shape of the dose curve; as a rule, active = well fitted cell-killing curve with a large enough effect; inconclusive = small, poorly fitted or top-dose-only effect, or effect the other way; inactive = no such curve, though single readings can be large or run the other way.
Potency is read from the fitted curve at half-maximal effect.

This test can be described thus: Quantitative High-Throughput drug screen in 47 multiple myeloma cell lines against the NCATS MIPE library collection: EJM_DSMZ cell viability assay (AID 1918926; also: nearly all actives have a fitted effect of over 30% in size). Conditions: EJM myeloma cell viability, CellTiter-Glo ATP, 48 h; series mostly up to 45.8 µM. The source says:
PI: Beverly A. Mock Ph.D.
Laboratory of Cancer Biology and Genetics,
Center for Cancer Research, National Cancer Institute,
National Institute of Health, Bethesda, Maryland
Drug resistance and disease progression are common in multiple myeloma (MM) patients, underscoring the need for new therapeutic combinations. […] We hypothesized that effective combinations would reduce MYC expression and enhance p16 activity. […] These preclinical data identify potentially useful drug combinations for evaluation in drug-resistant MM and reveal potential mechanisms of combined drug sensitivity.
Described herein is the primary MIPE qHTS used to cherrypick compounds. Validated compounds were then further tested for potential synergistic activiy.
[1] Peat TJ, Gaikwad SM, Dubois W, Gyabaah-Kessie N, Zhang S, Gorjifard S, Phyo Z, Andres M, Hughitt VK, Simpson RM, Miller MA, Girvin AT, Taylor A, Williams D, D'Antonio N, Zhang Y, Rajagopalan A, Flietner E, Wilson K, Zhang X, Shinn P, Klumpp-Thomas C, McKnight C, Itkin Z, Chen L, Kazandijian D, Zhang J, Michalowski AM, Simmons JK, Keats J, Thomas CJ, Mock BA. Drug combinations identified by high-throughput screening promote cell cycle transition and upregulate Smad pathways in myeloma. Cancer Lett. 2023 Aug 1;568:216284. doi: 10.1016/j.canlet.2023.216284. Epub 2023 Jun 24. PMID: 37356470; PMCID: PMC10408729.
SEQUENCE No. (e.g., 1, 2, 3, etc.); […] (e.g., Cells, Incubation, Reagent, etc.); VALUE and DESCRIPTION.
1; Cells; 5 uL; white, solid bottom 1536-well Greiner assay plate.
2; Compounds; 23 nL; Kalypsis pin tool (Wako USA) equipped with a 1536-well pin head to transfer to the assay plates.
3; Incubation; 48 hours; 37C incubation.
4; Reagent;5uL; CellTiter Glo (Promega).
5; Detector; 425V; Luminescence; Viewlux PerkinElmer.
NOTES (numbers refer to Sequence numbers above)
1. The cell-based screening methods employed in this study were like those previously published. Briefly, the corresponding myeloma cell lines were screened in 1,536-well plates with 500 cells, 5-uL per well for inhibition of cell viability (assessed by measuring ATP levels with CellTiterGlo).
2. NCATS MIPE 4.0 library of approved and investigational drugs were added using the Kalypsis pin tool. Wells treated with DMSO only for 100% viability and media only wells for 0% viability were used as controls.
3. The assay plates were covered and incubated for 48 hours in a 37C, 5% CO2 incubator with controlled humidity.
4. After 48 hours, CellTilter-GloTM luminescent substrate mix (Promega) reagent was added to the assay plate and plates we incubated for 5 min at room temperature.
5. Signal was measured as median relative luminescence units on a ViewLux (PerkinElmer) multiplate reader.
[1] Heske CM, Davis MI, Baumgart JT, Wilson K, Gormally MV, Chen L, Zhang X, Ceribelli M, Duveau DY, Guha R, Ferrer M, Arnaldez FI, Ji J, Tran HL, Zhang Y, Mendoza A, Helman LJ, Thomas CJ. Matrix Screen Identifies Synergistic Combination of PARP Inhibitors and Nicotinamide Phosphoribosyltransferase (NAMPT) Inhibitors in Ewing Sarcoma. Clin Cancer Res. 2017 Dec 1;23(23):7301-7311. doi: 10.1158/1078-0432.CCR-17-1121. Epub 2017 Sep 12. PMID: 28899971; PMCID: PMC6636827.
A general note: Cellular ATP, detected with luciferase, serves as a proxy for viable cell number.
On to `NC(=O)c1c(OCc2c(F)cc(Br)cc2F)nsc1NC(=O)NCCCCN1CCCC1`, for which the Potency is 20.9 µM (active). Regarding `COc1cc2ncnc(Nc3ccc(F)c(Cl)c3)c2cc1NC(=O)C=CCN1CCCCC1`, the Potency was 20.9 µM (active).

For `O=C(NCCS(=O)(=O)c1ccc(C(F)(F)F)cn1)c1ccc(Cl)cc1`, the Potency result is “inactive”. Take `C[C@@H]1COC(Nc2ccc3ncnc(Nc4ccc(OCc5nccs5)c(Cl)c4)c3c2)=N1`: the Potency is 1.05 µM (active). Consider `Cn1c(=O)n(-c2ccc(C(C)(C)C#N)cc2)c2c3cc(-c4cnc5ccccc5c4)ccc3ncc21`, for which the Potency was 0.833 µM (active).

Consider `CC(=O)Nc1sc2c(c1-c1nc3ccccc3s1)CNC2`, for which the Potency is 23.5 µM (active). In the case of `Clc1ccc2ncc(-c3cccc(NC4CNC4)n3)n2c1` it was 18.7 µM (active). In the case of `CC1COC2(CCN(c3nc(=O)c4cc(C(F)(F)F)cc([N+](=O)[O-])c4s3)CC2)O1` (stereo not given) it was “inactive”. Consider `O=C(Nc1cn[nH]c1-c1nc2ccc(CN3CCOCC3)cc2[nH]1)NC1CC1`, for which the Potency is 1.87 µM (active). On to `CN(C)CC=CC(=O)Nc1cc2c(Nc3ccc(F)c(Cl)c3)ncnc2cc1O[C@H]1CCOC1`, for which the Potency is 16.6 µM (active). The result for `Nc1ccccc1NC(=O)c1ccc(CNc2nccc(-c3cccnc3)n2)cc1` reads 3.32 µM (active). In the case of `Cc1cc(CN2CCN(c3c(Br)cnc4nc(-c5ccc(N6CCN(C)CC6)cc5)[nH]c34)CC2)no1` it was 6.62 µM (active); in that of `CC(=O)Nc1nc(C)c(-c2ccc(Cl)c(S(=O)(=O)NCCO)c2)s1`, 11.8 µM (active). In the case of `Nc1cc(C(F)(F)F)c(-c2cc(N3CCOCC3)nc(N3CCOCC3)n2)cn1` it was 5.9 µM (active); in that of `CC[C@H]1CN2CCc3cc(OC)c(OC)cc3[C@H]2C[C@@H]1C[C@@H]1NCCc2cc(OC)c(OC)cc21`, 0.187 µM (active); in that of `Cc1cnc(Nc2ccc(F)cc2Cl)nc1-c1c[nH]c(C(=O)N[C@H](CO)c2cccc(Cl)c2)c1`, 23.5 µM (active). With `Cc1ccc(C(=O)Nc2ccc(CN3CCN(C)CC3)c(C(F)(F)F)c2)cc1C#Cc1cnc2cccnn12`, the Potency was 2.64 µM (active). In the case of `CC(C)(C)c1cc(NC(=O)Nc2ccc(-c3cn4c(n3)sc3cc(OCCN5CCOCC5)ccc34)cc2)no1` it was 18.7 µM (active); in that of `Cn1c(CNc2ccc(C(=N)N)cc2)nc2cc(C(=O)N(CCC(=O)O)c3ccccn3)ccc21`, 0.0006 µM (active); in that of `COc1cc2ncn(-c3cc(OCc4ccccc4C(F)(F)F)c(C(N)=O)s3)c2cc1OC`, 2.64 µM (active). In the case of `c1cc(-c2cnn3cc(-c4ccc(OCCN5CCCCC5)cc4)cnc23)ccn1` it was 16.6 µM (active); in that of `CCS(=O)(=O)c1cccc(-c2cc(C(=O)NC3CCN(C)CC3)c(C)c3[nH]c4ncc(C)cc4c23)c1`, 2.64 µM (active). In the case of `Cc1nc2cnc3ccc(C#Cc4cccnc4)cc3c2n1-c1ccc(C(C)(C)C#N)cc1` it was 1.66 µM (active).

Consider `OCCCNc1cc(-c2ccnc(Nc3cccc(Cl)c3)n2)ccn1`, for which the Potency was 0.118 µM (active).

Take `Clc1cccc(-c2nnnn2Cc2cccnc2)c1Cl`: the Potency result is “inactive”. For `OCc1ccc(-c2ccc(-c3ccc(CO)s3)o2)s1`, the Potency is 11.8 µM (active). The result for `Cc1ccc(-c2ncn(-c3ccc(Nc4nccc(-c5cccc(N6CCOCC6)c5)n4)cc3)n2)cn1` reads 0.187 µM (active); that for `Nc1cccc(-c2cc3c(Oc4cccc(O)c4)ncnc3[nH]2)c1`, 16.6 µM (active); that for `O=C1CCC[C@@H]2[C@H]3CCC[N+]4([O-])CCC[C@@H](CN12)[C@@H]34` (stereo not given in full), “inactive”.

As to `COc1cccc(Nc2c(C(N)=O)cnc3c(C)cc(S(=O)(=O)c4cccc(C(=O)N(C)C)c4)cc23)c1`, the Potency entry is “inactive”. In the case of `C=CC(=O)Nc1cc2c(Nc3ccc(F)c(Cl)c3)ncnc2cc1OCCCN1CCOCC1` it was 7.43 µM (active); in that of `CC[C@H](CO)Nc1nc(NCc2ccccc2)c2ncn(C(C)C)c2n1`, 26.4 µM (active). The result for `O=C(C=Cc1cccnc1)NCCCCC1CCN(C(=O)c2ccccc2)CC1` reads “inactive”; that for `Nc1ccc(S(=O)(=O)Nc2ncccn2)cc1`, “inactive”. The result for `CN(c1ncccc1CNc1nc(Nc2ccc3c(c2)CC(=O)N3)ncc1C(F)(F)F)S(C)(=O)=O` reads 8.33 µM (active); that for `CNC(=O)c1ccc(N2C(=S)N(c3cnc(C#N)c(C(F)(F)F)c3)C(=O)C23CCC3)cc1F`, 0.166 µM (active); that for `O=C(C=Cc1cccc(S(=O)(=O)Nc2ccccc2)c1)NO`, 6.05 µM (active). `CN(C)CCCN=c1c2ccccc2n(C)c2[nH]c(=O)n(C)c(=O)c12`: the Potency is 20.9 µM (active). The result for `Cc1cc(N2CCOCC2)cc2[nH]c(-c3c(NC[C@@H](O)c4cccc(Cl)c4)cc[nH]c3=O)nc12` reads 0.235 µM (active). The result for `CC(=O)OCC(=O)[C@@]1(O)[C@H](C)C[C@H]2[C@@H]3C=C(C)C4=Cc5c(cnn5-c5ccccc5)C[C@]4(C)[C@@H]3[C@@H](O)C[C@@]21C` reads 20.9 µM (active).
